Compounds without any hit were thinned out: in the full panel of roughly 79,000, 15% have a hit. Active and inactive are the calls of the source. Rule as the data show it: active = growth inhibition above about 70%; inactive = the rest.
What was measured:
[1] = NCI Yeast Anticancer Drug Screen. Data for the wt1 strain (AID 149);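 also: 0% = growth of vehicle-treated wt1 cultures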; details: S. cerevisiae wt1 strain (SPY 50644) growth inhibition, stronger effect = higher value
Procedure, shortened: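 The wt1 strain was treated with compounds, and growth was compared with vehicle-treated cultures to give inhibition.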

[2] = NCI Yeast Anticancer Drug Screen. Data for the rad50EPP+ strain (AID 151);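 also: 0% = growth of vehicle-treated control cultures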; details: S. cerevisiae rad50 mutant strain, stronger effect = higher value
Procedure, shortened: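 One strain with a rad50 alteration (rad50EPP+) was compound-treated, its growth then compared to that of vehicle controls.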

[3] = NCI Yeast Anticancer Drug Screen. Data for the mgt1 strain (AID 153); details: S. cerevisiae mgt1 mutant growth inhibition, stronger effect = higher value
Procedure, shortened: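 After exposure of the mgt1 yeast mutant to compound, growth was measured and reported as inhibition compared with vehicle controls.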

[4] = NCI Yeast Anticancer Drug Screen. Data for the rad50 strain (AID 155);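 also: 0% = growth of vehicle-only cultures of the same strain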; details: S. cerevisiae rad50 strain growth inhibition, stronger effect = higher value
Procedure, shortened: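 Cells are treated with compound, grown, and their growth is then scored against vehicle-only cultures of the same repair-deficient yeast strain.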

[5] = NCI Yeast Anticancer Drug Screen. Data for the mec2-1 strain (AID 157); details: S. cerevisiae mec2-1 strain, stronger effect = higher value
Procedure, shortened: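 Test agents were screened against the mec2-1 yeast strain, with defined DNA repair or cell cycle alteration. Growth was scored as inhibition against vehicle-only controls.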

[6] = NCI Yeast Anticancer Drug Screen. Data for the rad14 strain (AID 159);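 also: 0% = growth of vehicle-treated control cultures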; details: S. cerevisiae rad14 strain growth inhibition, stronger effect = higher value
Procedure, shortened: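 Readout: yeast growth inhibition, referenced to vehicle-only cultures. Strain bears a defined alteration in DNA damage repair.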

[7] = NCI Yeast Anticancer Drug Screen. Data for the sgs1 mgt1 strain (AID 161);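 also: 0% = growth of cultures given vehicle only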; details: S. cerevisiae sgs1 mgt1 strain, stronger effect = higher value
Procedure, shortened: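 Mutant yeast exposed to compound; growth scored against vehicle-only wells.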

[8] = NCI Yeast Anticancer Drug Screen. Data for the CLN2oe strain (AID 163);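 also: 0% = growth of vehicle-only control cultures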; details: S. cerevisiae CLN2oe strain, stronger effect = higher value
Procedure, shortened: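 Here, growth inhibition in a cell-cycle-altered yeast strain after compound exposure was quantified against vehicle control growth.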

[9] = NCI Yeast Anticancer Drug Screen. Data for the cln2 rad14 strain (AID 165);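 also: 0% = growth equal to vehicle treated cultures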; details: S. cerevisiae cln2 rad14 strain, stronger effect = higher value
Procedure, shortened: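 Growth of compound-exposed yeast (cln2 rad14 genotype) measured and expressed as inhibition relative to vehicle.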

[10] = NCI Yeast Anticancer Drug Screen. Data for the bub3 strain (AID 167); details: S. cerevisiae bub3 mutant strain, stronger effect = higher value
Procedure, shortened: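 Part of a panel of yeast mutants defective in DNA damage repair or cell cycle regulation. Each strain is grown with compound, and inhibition is calculated relative to solvent-treated cultures.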

[11] = NCI Yeast Anticancer Drug Screen. Data for the wt2 strain (AID 169);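 also: 0% = growth of vehicle-treated yeast cultures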; details: S. cerevisiae wt2 strain growth inhibition, stronger effect = higher value
Procedure, shortened: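 Genetically defined yeast strains from a DNA-repair/cell-cycle panel were used. Compound-exposed yeast growth was measured, and the inhibition was calculated relative to vehicle treatment.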

[12] = NCI Yeast Anticancer Drug Screen. Data for the mlh1 strain (AID 171);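 also: 0% = growth of vehicle-treated control cultures of the same strain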; details: S. cerevisiae mlh1 strain growth inhibition, stronger effect = higher value
Procedure, shortened: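 Here the genetically defined yeast mutant is grown with each compound, and the extent to which its growth falls below that of vehicle-exposed cells is reported.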

[13] = NCI Yeast Anticancer Drug Screen. Data for the mlh1 rad18 strain (AID 175); details: S. cerevisiae mlh1 rad18 strain growth inhibition, stronger effect = higher value
Procedure, shortened: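 In this whole-cell yeast screen, a strain with altered DNA damage repair is challenged with compound, and its growth is measured against matched vehicle-treated controls.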

[14] = NCI Yeast Anticancer Drug Screen. Data for the rad18 strain (AID 177); details: S. cerevisiae rad18 mutant growth inhibition, stronger effect = higher value
Procedure, shortened: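 Screen uses a yeast strain with a defined lesion in DNA damage repair; compound effect is read as loss of growth compared to untreated vehicle cultures.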

[15] = at 5.0 µM (retest, dose inferred, filed as 0.5)
[16] = at 50.0 µM (retest, dose inferred, filed as 5.0)

Measured: growth inhibition

Cc1ccc(Cl)c2c(=O)c3ccccc3[nH]c12
inactive: [1]; at 1.2 µM -1% | [1]; at 3.7 µM -3% | [1]; at 11.0 µM -2% | [1]; at 33.0 µM 0% | [1]; at 100.0 µM 5% | [2]; at 1.2 µM 4% | [2]; at 3.7 µM 2% | [2]; at 11.0 µM 12% | [2]; at 33.0 µM 24% | [2]; at 100.0 µM 58% | [3]; at 1.2 µM -2% | [3]; at 3.7 µM -1% | [3]; at 11.0 µM 0% | [3]; at 33.0 µM 0% | [3]; at 100.0 µM 7% | [4]; at 1.2 µM -9% | [4]; at 3.7 µM -44% | [4]; [15] 5% | [4]; at 11.0 µM 14% | [4]; at 33.0 µM 3% | [4]; at 100.0 µM 51% | [5]; at 1.2 µM -1% | [5]; at 3.7 µM -3% | [5]; [15] 4% | [5]; at 11.0 µM -2% | [5]; at 33.0 µM 1% | [5]; [16] 32% | [5]; at 50.0 µM 40% | [5]; at 100.0 µM 11% | [6]; at 1.2 µM 0% | [6]; at 3.7 µM 3% | [6]; at 11.0 µM 4% | [6]; at 33.0 µM 5% | [6]; at 100.0 µM 19% | [7]; [15] 0% | [7]; [16] 34% | [7]; at 50.0 µM 41.3% | [8]; at 1.2 µM -4% | [8]; at 3.7 µM -5% | [8]; at 11.0 µM -4% | [8]; at 33.0 µM -2% | [8]; at 100.0 µM -12% | [9]; [15] -8% | [9]; [16] 9% | [9]; at 50.0 µM 11.2% | [10]; at 1.2 µM -3% | [10]; at 3.7 µM -2% | [10]; [15] -5% | [10]; at 11.0 µM -7% | [10]; at 33.0 µM -1% | [10]; [16] 14% | [10]; at 50.0 µM 27.6% | [10]; at 100.0 µM 4% | [11]; at 1.2 µM 0% | [11]; at 3.7 µM 8% | [11]; at 11.0 µM 1% | [11]; at 33.0 µM 4% | [11]; at 100.0 µM 10% | [12]; at 1.2 µM 0% | [12]; at 3.7 µM -1% | [12]; at 11.0 µM 0% | [12]; at 33.0 µM 0% | [12]; at 100.0 µM 12% | [13]; [15] 2% | [13]; [16] 59% | [14]; at 1.2 µM 1% | [14]; at 3.7 µM 2% | [14]; at 11.0 µM 2% | [14]; at 33.0 µM 7% | [14]; at 100.0 µM 54%
active: [4]; [16] 71% | [4]; at 50.0 µM 84.1% | [13]; at 50.0 µM 71%

O=[N+]([O-])C(=C(NCc1ccccc1)NCc1ccccc1)C(Cl)=C(Cl)Cl
inactive: [1]; at 1.2 µM 1% | [1]; at 3.7 µM 2% | [1]; at 11.0 µM 7% | [1]; at 33.0 µM 10% | [1]; at 100.0 µM 41% | [2]; at 1.2 µM 3% | [2]; at 3.7 µM 18% | [2]; at 11.0 µM 56% | [3]; at 1.2 µM -2% | [3]; at 3.7 µM 3% | [3]; at 11.0 µM 5% | [3]; at 33.0 µM 29% | [3]; at 100.0 µM 62% | [4]; at 1.2 µM 1% | [4]; at 3.7 µM 1% | [4]; [15] -8% | [4]; at 11.0 µM 6% | [4]; at 33.0 µM 13% | [4]; [16] 57% | [4]; at 50.0 µM 26.6% | [4]; at 100.0 µM 52% | [5]; at 1.2 µM -1% | [5]; at 3.7 µM 0% | [5]; [15] -7% | [5]; at 11.0 µM 4% | [5]; at 33.0 µM 14% | [5]; [16] 24% | [5]; at 50.0 µM 23.6% | [5]; at 100.0 µM 54% | [6]; at 1.2 µM -4% | [6]; at 3.7 µM -3% | [6]; at 11.0 µM 1% | [6]; at 33.0 µM 11% | [6]; at 100.0 µM 56% | [7]; [15] 2% | [7]; [16] 45% | [7]; at 50.0 µM 66% | [8]; at 1.2 µM -5% | [8]; at 3.7 µM -3% | [8]; at 11.0 µM 6% | [8]; at 33.0 µM 14% | [8]; at 100.0 µM 62% | [9]; [15] 40% | [9]; [16] 55% | [9]; at 50.0 µM 64.2% | [10]; at 1.2 µM -5% | [10]; at 3.7 µM -9% | [10]; [15] 0% | [10]; at 11.0 µM 0% | [10]; at 33.0 µM 5% | [10]; [16] 42% | [10]; at 50.0 µM 33% | [10]; at 100.0 µM 49% | [11]; at 1.2 µM 1% | [11]; at 3.7 µM 2% | [11]; at 11.0 µM 9% | [11]; at 33.0 µM 19% | [12]; at 1.2 µM 4% | [12]; at 3.7 µM 1% | [12]; at 11.0 µM 9% | [12]; at 33.0 µM 25% | [13]; [15] 12% | [14]; at 1.2 µM -1% | [14]; at 3.7 µM 1% | [14]; at 11.0 µM 5% | [14]; at 33.0 µM 20%
active: [2]; at 33.0 µM 83% | [2]; at 100.0 µM 85% | [11]; at 100.0 µM 70% | [12]; at 100.0 µM 85% | [13]; [16] 83% | [13]; at 50.0 µM 81.5% | [14]; at 100.0 µM 85%
